The record followed here is PubChem BioAssay (NCI).

SMILES strings stand for the structures. This is part of a sample that, as a whole, favours compounds with a hit. Of some 83,000 tested, about 20% had one in any assay.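 Growth was measured after 48 h exposure to one concentration of compound in 96-well plates. Values under 10 count as active.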 Activity calls are given as the source filed them.

This assay deals with HCT-15 colon. As to the kind of experiment: NCI-60 one-dose screen, 48 h (100 = growth as untreated, 0 = no growth, -100 = all killed). The following applies: 10 µM unless noted.
As for `O=C1OC(Cc2ccccc2)C1c1ccccc1` (stereo not drawn), the growth was 101% (inactive).

As for `O=C1Nc2cc(-c3ccc(NC(=O)c4ccccc4)cc3)ccc2/C1=C/c1ccc[nH]1`, the growth is 87.9% (inactive).

As for `O=C(N/N=C/c1cc2ccccc2n2nnnc12)Nc1ccccc1`, the growth was 98.3% (inactive).

With `O=C1c2ccc3c4c(ccc(c24)C(=O)N1CCCNCc1ccccc1)C(=O)N(CCCNCc1ccccc1)C3=O`, the growth was -57.7% (active).

As for `C=C1C(=O)O[C@H]2[C@H]1CC/C(COC(=O)NCCc1c[nH]c3ccc(OC)cc13)=C\CC[C@@]1(C)O[C@@H]21`, the growth was -54.7% (active).

On to `CCOc1ccc(Nc2nc(-c3ccc4c(c3)NC(=O)CO4)cs2)cc1`, for which the growth was 51.3% (inactive).

Take `COc1ccc(C(=O)c2cc(C)c(OC)c(C)c2)c(OC)c1OC(=O)C(Cl)Cl`: the growth is 3.34% (active).

On to `CN(C)c1ccc(Nc2c3ccccc3nc3cc(NC(=O)CCN4CCCC4)ccc23)cc1`, for which the growth was -18.4% (active).

With `Cc1nc(N)nc(N[C@@H](C)c2nc3cccc(NCc4ccc(C(=O)NO)cc4)c3c(=O)n2-c2ccccc2)n1`, the growth was 110% (inactive).

Take `COc1ccc(C/C(=C(\C)c2ccc(OCCN3CCCC3)cc2)c2ccc(OCCN3CCCC3)cc2)cc1`: the growth is 11.9% (inactive).

Turning to `NC(=NCCCOc1ccc(F)cc1)Nc1ccc(Cl)cc1`, the growth is 69.4% (inactive).

Turning to `CCCOC(=O)N[C@H]1CCc2c(Cl)c(OC)c(OC)c(OC)c2-c2ccc(SC)c(=O)cc21`, the growth is 12.9% (inactive).

Consider `N#Cc1c(NC(=O)NCc2ccccc2)sc2c1CCCC2`, for which the growth is 20.3% (inactive).

On to `NCCCCCCNc1cc(-c2cccc(OC(F)(F)F)c2)nc2ccc(N3CCCC3)cc12`, for which the growth is -54.2% (active).

On to `C[C@H]1[C@H](C)CC[C@]2(C(=O)NCC#CCN3CCN(C)CC3)CC[C@]3(C)C(=CC[C@@H]4[C@@]5(C)Cc6c([nH]c7ccccc67)C(C)(C)[C@@H]5CC[C@]43C)[C@H]12`, for which the growth is 47% (inactive).

For the molecule `N#Cc1c(NCc2ccccc2I)sc2c1CCCCC2`, the growth was 94.8% (inactive).

`CN1C(=O)NC(c2ccc3c(c2)OCO3)C=C1c1ccccc1` (stereo not drawn): the growth was 77.8% (inactive).

For `COc1cc(/C=C\C(=O)O)ccc1OCc1ccccc1`, the growth is 107% (inactive).

As to `CCN(CC)c1ccc(/C=N/NC(=O)CSc2nc3ccccc3c(=O)n2Cc2ccc(S(N)(=O)=O)cc2)c(O)c1`, the growth is 47.5% (inactive).

In the case of `Cc1ccc(S(=O)(=O)NNC(=O)/C(=C\c2ccc(Cl)cc2)c2nc3ccccc3s2)cc1`, the growth is 79.5% (inactive).

On to `CCOC(=O)[C@@H]1CCCN(S(=O)(=O)c2ccc(S(=O)(=O)N(CC)CC)c(F)c2)C1`, for which the growth was 84.4% (inactive).

As for `Cc1ccc(CNc2c3ccccc3nc3cc(NC(=O)CCN4CCCC4)ccc23)cc1`, the growth is 7.15% (active).

For `COc1ccc(CC(C)=C(c2ccc(OCCN3CCCCCC3)cc2)c2ccc(OCCN3CCCCCC3)cc2)cc1`, the growth is -95.9% (active).

Regarding `CCCCNC(=O)Oc1ccc(/C(=C(\C)c2ccccc2)c2ccc(OCCN3CCCCC3)cc2)cc1`, the growth was 9.66% (active).

For `Cn1c2ccccc2c2c3c(c4c5ccccc5n(C)c4c21)C(=O)OC3`, the growth was 96.7% (inactive).

On to `CNC(=O)c1cc(Cn2nc(C)c(NC(=O)Nc3ccc(Cl)c(C(F)(F)F)c3)c2C)ccn1`, for which the growth is 98% (inactive).

On to `O=C(Nc1ccc(NC(=O)c2cc(=O)[nH]c3ccccc23)cc1)Nc1cccc(Cl)c1`, for which the growth is 103% (inactive).

Turning to `COc1ccc(C(=O)CSc2nc(-c3cc(OC)ccc3OC)cc(-c3ccc(Cl)cc3)c2C#N)cc1`, the growth was 62.7% (inactive).

Consider `Cc1cc(C)c(S(=O)(=O)Oc2ccccc2[N+](=O)[O-])c(C)c1`, for which the growth was 15.8% (inactive).

As for `O=C(CCN1CCCC1)Nc1ccc2c(NCc3ccccc3)c3ccccc3nc2c1`, the growth was 20.6% (inactive).

Turning to `CCN(CC)c1ccc(/C=N/NC(=O)CSc2nc3ccccc3c(=O)n2CCc2ccc(S(N)(=O)=O)cc2)c(O)c1`, the growth was 25.9% (inactive).

For `O=C(CSc1nc2sc3c(c2c(=O)n1-c1ccc(Cl)cc1)CCCC3)Nc1nc(-c2cccc(Br)c2)cs1`, the growth was 87.8% (inactive).

Regarding `COc1ccc(C(C)=O)c(OC)c1`, the growth is 106% (inactive).

`COc1cccc(-c2nc3occn3c2-c2ccnc(NCCCNS(=O)(=O)c3ccc(C(F)(F)F)cc3)n2)c1`: the growth is 85.3% (inactive).

For `C=C1C(=O)O[C@H]2[C@H]1CC/C(C(=O)NCCCCCNC(=O)/C1=C/CC[C@@]3(C)O[C@H]3[C@H]3OC(=O)C(=C)[C@@H]3CC1)=C\CC[C@@]1(C)O[C@@H]21`, the growth is 95.5% (inactive).

`C=C1C(=O)O[C@H]2[C@H]1CC/C(COC(=O)NCc1c[nH]c3ccc(F)cc13)=C\CC[C@@]1(C)O[C@@H]21`: the growth is -63.9% (active).

Regarding `Cc1cc2nc3c4cccc(O)c4n(CCN(C)C)c3nc2cc1C`, the growth was 21.6% (inactive).

For the molecule `O=C(Cc1ccccc1)NNc1nc(Cl)nc(N2CCN(C(c3ccccc3)c3ccccc3)CC2)n1`, the growth was 44.7% (inactive).
